Measurements from ChEMBL document CHEMBL3988442, “University of Dundee, Small-Polar-MMV Screening Library” (2021).
Potency and affinity values are given separately.

These compounds were tested against Protein translocase subunit SecA (Escherichia coli (strain K12)) (UniProt P10408) (assay: Assay to Identify E. coli SecA ATPase Inhibitors). Details: 30 µM.
Sequence of Protein translocase subunit SecA (Escherichia coli (strain K12)) (P10408 whole entry): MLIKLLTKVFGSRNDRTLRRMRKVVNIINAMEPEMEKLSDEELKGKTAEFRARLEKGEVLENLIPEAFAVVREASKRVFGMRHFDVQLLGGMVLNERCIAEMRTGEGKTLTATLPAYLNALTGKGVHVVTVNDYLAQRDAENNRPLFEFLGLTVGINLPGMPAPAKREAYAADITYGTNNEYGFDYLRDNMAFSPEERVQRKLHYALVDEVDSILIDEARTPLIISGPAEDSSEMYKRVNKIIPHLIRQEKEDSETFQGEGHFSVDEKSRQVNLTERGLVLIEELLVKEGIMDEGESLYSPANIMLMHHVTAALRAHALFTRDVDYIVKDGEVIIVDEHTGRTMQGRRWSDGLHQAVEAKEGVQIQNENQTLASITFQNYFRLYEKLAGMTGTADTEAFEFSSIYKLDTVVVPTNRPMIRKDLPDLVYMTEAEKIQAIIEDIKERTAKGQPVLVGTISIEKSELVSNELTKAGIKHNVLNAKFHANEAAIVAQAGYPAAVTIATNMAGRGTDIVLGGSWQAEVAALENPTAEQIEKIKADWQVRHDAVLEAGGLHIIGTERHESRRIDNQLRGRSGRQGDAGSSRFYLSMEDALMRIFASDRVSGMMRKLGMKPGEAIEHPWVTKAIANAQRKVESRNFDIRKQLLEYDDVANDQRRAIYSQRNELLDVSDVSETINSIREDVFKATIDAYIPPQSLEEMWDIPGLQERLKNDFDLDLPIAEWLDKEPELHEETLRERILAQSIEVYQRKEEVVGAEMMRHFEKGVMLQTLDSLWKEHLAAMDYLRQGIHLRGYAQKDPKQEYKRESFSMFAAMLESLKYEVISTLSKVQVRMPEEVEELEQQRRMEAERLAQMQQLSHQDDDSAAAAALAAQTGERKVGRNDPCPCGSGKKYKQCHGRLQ
Assay type: functional
Design: scale not given: direction of the effect not stated beside the values
Work on `CCN(CC1CN(CCc2ccccn2)CCO1)c1cccnn1` (stereo not given) yielded a Percent Effect of -2.15%. `O=C(NCc1ccc(-n2cncn2)nc1)c1ccoc1` was tested, and the Percent Effect was -8.93%. With `Cc1ccsc1C(=O)N1CC(C(=O)N2CCOCC2)C2(CCOCC2)C1` (stereo not given) the Percent Effect was -7%. Compound `Cn1ncc2c(=O)[nH]c(CN3CCCC3CC3CCCCC3)nc21` (stereo not given) has a Percent Effect of -1.58%. Compound `CCN1C[C@H]2CCN(C(C)=O)CC[C@H]2S1(=O)=O` has a Percent Effect of -0.139%. Compound `COc1ccc(-c2nc(CN3CCOCS3(=O)=O)c(C)o2)cc1` has a Percent Effect of -1.22%. Work on `Cn1nc(C2CN(C(=O)c3cscn3)C2)c2nccnc21` yielded a Percent Effect of -0.655%. Work on `c1coc(CN2CCCC3(COCCN(Cc4c[nH]nn4)C3)C2)c1` (stereo not given) yielded a Percent Effect of -3.44%. Compound `COCCO[C@@H]1C[C@H]2CN(C(=O)c3cnccn3)CCN2C1` has a Percent Effect of -2.84%. In the case of `CC(=O)N1CCC(C(=O)c2cc(C)cnc2N)CC1`, the Percent Effect is reported as -3.36%. `Cc1ccc(C(=O)N(C)Cc2cc(Br)cs2)c(=O)[nH]1` showed a Percent Effect of 1.09%. In the case of `Cc1nc(C)n(CC2CN(CCc3ccncc3)CCO2)n1` (stereo not given), the Percent Effect is reported as -1.44%. With `CN(CC(N)=O)S(=O)(=O)c1ccc(F)cc1Cl` the Percent Effect was -4.21%. `CC(=O)NCC1CCN(CC2CCOc3ccccc3C2)CC1` (stereo not given) was tested, and the Percent Effect was -1.44%. Work on `Cc1nn(-c2ccccc2)nc1C(=O)N1CCCC1c1cnn(C)c1` (stereo not given) yielded a Percent Effect of -5.15%. Work on `CCC1=N[C@@]2(CC[C@@H]3CN(CC4CC4)C[C@@H]32)C(=O)N1C` yielded a Percent Effect of -4.94%. `Cc1cccc2c1OCCC2NCc1c(C)nn(C)c1N(C)C` (stereo not given) gave a Percent Effect of 1.41%. In the case of `Cc1ccc(CN2C[C@@H]3COC[C@@H](NS(C)(=O)=O)[C@@H]3C2)o1`, the Percent Effect is reported as -1.26%. With `CN(Cc1ccc(Cl)s1)C(=O)NCc1nnc2n1CCC2` the Percent Effect was -2.21%. `Cn1cnc(S(=O)(=O)N2CCN(Cc3ccco3)CC2)c1Cl` showed a Percent Effect of -3.16%.
